BRCA1 expr up: qHTS Assay to Identify Small Molecule Activators of BRCA1 Expression; MCF7-BRCA1-FFLuc reporter, luminescence, 48 h; response scale: scaled: vehicle 0%, 10 µM genistein 100%; Potency, µM (top dose mostly 46.1 µM), hits mostly activators; 380,000 tested, 1.1% active; further: nearly all actives have a fitted effect of over 80% in size
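Cells: MCF7-BRCA1-FFLuc, 2000/well. Exposure: 48 h, 37 °C, 5% CO2. Read: luminescence, 15 min post-substrate. Controls: genistein 10 microM (maximal activation), DMSO (neutral).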
Gal4-VP16 FLuc: VP16 counterscreen qHTS for inhibitors of ROR gamma transcriptional activity. Drosophila S2 Gal4-VP16 UAS-luciferase, luminescence, 20 h. Potency, µM (highest dose often 53.6 µM), usual class: inhibitors. 310,000 tested, 3.5% active;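 further: Gal4-VP16 expression switched on by copper sulfate through the metallothionein promoter; nearly all actives have a fitted effect of over 50% in size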
p53 reactivation: qHTS assay for re-activators of p53 using a Luc reporter. Potency, µM (top dose mostly 92.2 µM), most hits filed as activators. AID 504706, 2011. 320,000 tested, 0.063% active. H1299 p53-A138V BP100-luciferase reporter, luminescence, 24 h; further: nearly all actives have a fitted effect of over 45% in size
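H1299 (p53-null), stable ts p53-A138V + BP100-Luc; 1000 cells/well, Opti-MEM/10% FBS; cpd 4 pt, 1:5; 24 h, 37 deg C, 5% CO2; detection reagent 10 min RT; luminescence.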
RORgamma inh: qHTS for inhibitors of ROR gamma transcriptional activity; Potency, µM (series often up to 53.6 µM), usual class: inhibitors; 310,000 tested, 5.4% active; Drosophila S2 Gal4-RORgamma UAS-luciferase reporter, 20 h; Nuclear receptor ROR-gamma (Mus musculus), P51450; AID 2551, 2010; further: nearly all actives have a fitted effect of over 60% in size
Target sequence (P51450 whole entry, looked up, the tested form may be a part): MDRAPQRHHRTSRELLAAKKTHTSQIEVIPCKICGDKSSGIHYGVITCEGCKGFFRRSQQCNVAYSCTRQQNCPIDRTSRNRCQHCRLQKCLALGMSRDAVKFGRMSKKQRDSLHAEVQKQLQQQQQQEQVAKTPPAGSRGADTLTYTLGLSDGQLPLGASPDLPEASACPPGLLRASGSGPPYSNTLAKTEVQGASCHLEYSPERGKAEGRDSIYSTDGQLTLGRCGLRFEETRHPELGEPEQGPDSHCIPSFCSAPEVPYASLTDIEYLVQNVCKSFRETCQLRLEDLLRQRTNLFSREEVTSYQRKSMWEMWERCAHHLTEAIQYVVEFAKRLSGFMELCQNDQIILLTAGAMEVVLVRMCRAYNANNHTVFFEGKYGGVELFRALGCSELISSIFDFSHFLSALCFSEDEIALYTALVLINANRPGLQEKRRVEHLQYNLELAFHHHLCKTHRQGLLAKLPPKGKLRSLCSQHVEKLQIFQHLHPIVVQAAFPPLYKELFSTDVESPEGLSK
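Read-out: Photinus luciferase luminescence; inhibitors lower reporter signal. Insect Schneider cells with Gal4-ROR gamma fusion under metallothionein promoter, UAS reporter; 700 uM final copper sulfate induction, 20 hr, ambient temperature.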
ELG1 repair inh: qHTS screen for small molecules that inhibit ELG1-dependent DNA repair in human embryonic kidney (HEK293T) cells expressing luciferase-tagged ELG1; HEK293T ELG1-luciferase reporter, luminescence, 16 h; DNA damage induced by 5-fluorouridine; Potency, µM (titrated, usually from 46.1 µM), actives largely listed as inhibitors; 330,000 tested, 2.3% active; AID 504467, 2011; further: nearly all actives have a fitted effect of over 55% in size
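Step one: seed 2,000 cells per well. Step two: pin-transfer compound or DMSO alongside 5-fluorouridine. Step three: incubate 16 hr, 37 °C, 5% CO2. Step four: add ONE-Glo, wait 30 min, read luminescence.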
Giardia killer: Small Molecules that selectively kill Giardia lamblia: qHTS; Giardia lamblia trophozoite viability; activity change, % at 7.66 µM, hits read low; 340,000 tested, 0.15% active; AID 540267, 2011; in the data active means activity change below about -80%; inconclusive means between about -30% and that limit;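 further: parasites exposed to compound for two days anaerobically before the ATP read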
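Giardia trophozoites, 100 cells per well, were exposed to compounds for 48 hrs at 37 deg C under anaerobic conditions; viability was then read as ATP content by bioluminescence after 15-30 min at room temperature.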
Hits are given with their value; i = inactive; ? = inconclusive; nt = no result given; [ ] = dose if it differs, or a comment. Sampled rows, rich in hits. Any-hit rate of the full collection: about 7.6%. Unless noted, the call rests on the fitted dose curve; in most records, active means well fitted curve in the direction sought with a large enough effect; inconclusive means small, poorly fitted or top-dose-only effect, or another doubt; inactive means no such curve, though single readings can be large; an effect the other way counts as inactive or inconclusive.

SMILES | BRCA1 expr up | Gal4-VP16 FLuc | p53 reactivation | RORgamma inh | ELG1 repair inh | Giardia killer
O=C(C#Cc1ccccc1)c1ccco1 | i | 3.2µM | i | 2.8µM | ? | i
CCOc1ccc(-c2nnc(N)s2)cc1 | ? | nt | ? | i[0.365 µM] | ? | i
Cc1cccc(C(=O)N2[C@@H](C(C)C)COc3cc(Br)ccc3S2(=O)=O)c1 | i | nt | nt | nt | nt | i
COc1ccc2c(c1)c(=O)c(C(=O)c1ccc(C)c(C)c1)cn2CC(=O)Nc1ccc2c(c1)OCCO2 | i | nt | nt | nt | nt | nt
COc1ccc(NC(=O)C(=O)NCCN2CCN(C(=O)c3ccc(C(C)(C)C)cc3)CC2)cc1 | i | i | i | i | i | i
CCOC(=O)N1CCN(CC(=O)Nc2cccc(Br)c2)CC1 | i | i | i | i | i | i
O=C(NCc1ccccn1)Nc1cccc(Cl)c1Cl | 10µM | i | i | i | ? | i
CC(=O)c1cccc(Nc2nc(-c3ccccc3)nc3ccccc23)c1 | i | i | i | i | 23µM | i
CCOc1ccc(NC(=S)c2ccc3ccccc3n2)cc1 | i | ? | ? | 6.31µM | ? | i
COc1ccc(CNC(=O)c2ccc3ccccc3n2)cc1 | i | i | nt | i | ? | i
COc1ccc2ccc3c(c2c1)N=CC1(O3)N(C)c2ccccc2C1(C)C (configuration not stated) | i | i | i | ? | i | i
COc1ccc(OCc2cc(C(=O)N(C)Cc3cnccn3)no2)c(Cl)c1 | 8.91µM | i | i | i | ? | i
Cc1ccc(C(=O)CCS(=O)(=O)c2ccc(Cl)cc2)cc1 | i | ? | i | 15.8µM | i | i
Cc1cc(N2CCOCC2)ccc1/C=C1\SC(=O)N(C(C)C)C1=O | ? | i | i | ? | ? | i
CC(OC(=O)CNC(=O)c1ccc(F)cc1)C(=O)Nc1ccc(S(=O)(=O)N2CCOCC2)cc1 (configuration not stated) | i | nt | i | nt | i | i
CCC(C)(C)c1ccc(OCCCC[n+]2ccc(C)cc2)c(C(C)(C)CC)c1 | i | ? | i | ? | 10µM | i
NC(=O)N/N=C/c1ccc2cccc(OCc3ccccc3)c2n1 | i | i | i | i | i | i
CCOc1cc(/C=N/NC(N)=S)cc(Br)c1OCc1ccccc1C | i | 2.51µM | i | 0.794µM | i | i
CCCOc1cccc(-c2nn(-c3ccccc3)cc2/C=C(\C#N)C(=O)NCCCn2ccnc2)c1 | i | ? | i | i | ? | i
COc1cc(/C=C/c2nnc3c4ccccc4ncn23)cc(OC)c1OC | i | ? | i | ? | 6.51µM | i
Cc1oc(-c2ccc(Cl)cc2)nc1CS(=O)CC(=O)NCc1ccc2c(c1)OCO2 (configuration not stated) | i | i | i | i | ? | i
CCC(C)COC(=O)C(C#N)c1nc2ccccc2nc1N1CCCCC1 (configuration not stated) | i | i | i | 5µM | i | i
COc1ccc(OC(C)C(=O)Nc2ccc([N+](=O)[O-])cc2)cc1 (configuration not stated) | i | i | i | ? | ? | i
COCC(=O)N1CCC2(CCCN(Cc3cc(C(F)(F)F)cc(C(F)(F)F)c3)C2)CC1 | nt | i | nt | i | nt | nt
O=C(Cc1ccccc1)NC(=S)Nc1cccc(C(F)(F)F)c1 | i | 13µM | i | 7.1µM | i | i
SMILES | BRCA1 expr up | Gal4-VP16 FLuc | p53 reactivation | RORgamma inh | ELG1 repair inh | Giardia killer
CCn1c2ccccc2c2nnc(SCCCn3c(=O)[nH]c4ccccc43)nc21 | i | ? | i | i | 23µM | i
CCOC(=O)c1sc(NC(=O)Nc2ccccc2)cc1C | i | 2.51µM | ? | 5.01µM | ? | ?
C[C@H](NC(=O)OCc1ccccc1)C(=O)NNC(=O)[C@H](Cc1ccccc1)NC(=O)OC(C)(C)C | i | i | i | i | ? | i
Nn1c(-c2ccco2)n[nH]c1=S | i | i | i | i | i | i
Cc1ccc(-n2nc3c(=O)n(C(C)C(=O)NC4CC4)nc(C)c3c2C)cc1 (configuration not stated) | i | i | i | i | i | i
O=C(Nc1ccc(N2CCN(C(=O)c3ccco3)CC2)cc1)c1cc(Br)ccc1Cl | i | nt | i | nt | 11.6µM | i
Cc1ccc(NC(=O)CSc2nnc(-c3ccco3)o2)c(C)c1 | i | i | i | i | i | i
CCc1cccc(C)c1NC(=S)NCc1ccccc1 | i | 32µM | i | 3.5µM | i | i
COc1ccc(S(=O)(=O)Nc2ccc(O)c(Sc3ncn[nH]3)c2)cc1 | i | i | i | i | i | i
O=C(c1ccc(N2CCCC2)c([N+](=O)[O-])c1)N1CCN(S(=O)(=O)c2ccccc2)CC1 | i | nt | i | nt | ? | i
CCCCCCCCCCCCCCCCn1cc[n+](Cc2ccccc2)c1C | nt | 7.08µM | nt | ? | nt | nt
O=C(OC1CC2CC1[C@H]1CCCCN1C2=O)N1CCCCC1 (some centres not stated) | i | nt | nt | nt | nt | nt
CC(C)C[C@H](NC(=O)c1nc[nH]c1C(=O)N1CCN(C(=O)OC(C)(C)C)CC1)C(=O)OCc1ccccc1 | i | ? | i | 8.91µM | i | i
CSc1cccc(NC(=O)C2C3C=CC4(O3)C2C(=O)N(CCN2CCOCC2)C4C(=O)NC2CCCCC2)c1 (configuration not stated) | i | i | i | i | i | i
CC(=O)c1ccc(NC(=O)c2cc(C)no2)cc1 | i | i | i | i | i | i
Cc1ccc(C(=O)C2Oc3ccccc3C3CC(c4ccc(C)cc4)=NN23)cc1 (configuration not stated) | i | i | i | ? | ? | i
c1ccc(SCc2nc(-c3ccncc3)no2)cc1 | ? | 11µM | ? | ? | ? | i
CN1C(C(=O)NCc2ccccc2)CC2Cn3c(nc4ccccc43)C21 (configuration not stated) | i | i | i | i | i | i
Cc1cc(O)c(-c2cc(C(=O)Nc3cccnc3)[nH]n2)cc1C | 5.62µM | i | i | i | ? | i

Screening data: PubChem, National Center for Advancing Translational Sciences (NCATS)
